Results reported in ChEMBL document CHEMBL2218924, “A broad activity screen in support of a chemogenomic map for kinase signalling research and drug discovery” (Biochem J, 2013).

What follows are molecules tested against Homeodomain-interacting protein kinase 3 (Homo sapiens) (UniProt Q9H422). Conditions: at 10 µM.
Chain of Homeodomain-interacting protein kinase 3 (Homo sapiens) (Q9H422 whole entry, looked up): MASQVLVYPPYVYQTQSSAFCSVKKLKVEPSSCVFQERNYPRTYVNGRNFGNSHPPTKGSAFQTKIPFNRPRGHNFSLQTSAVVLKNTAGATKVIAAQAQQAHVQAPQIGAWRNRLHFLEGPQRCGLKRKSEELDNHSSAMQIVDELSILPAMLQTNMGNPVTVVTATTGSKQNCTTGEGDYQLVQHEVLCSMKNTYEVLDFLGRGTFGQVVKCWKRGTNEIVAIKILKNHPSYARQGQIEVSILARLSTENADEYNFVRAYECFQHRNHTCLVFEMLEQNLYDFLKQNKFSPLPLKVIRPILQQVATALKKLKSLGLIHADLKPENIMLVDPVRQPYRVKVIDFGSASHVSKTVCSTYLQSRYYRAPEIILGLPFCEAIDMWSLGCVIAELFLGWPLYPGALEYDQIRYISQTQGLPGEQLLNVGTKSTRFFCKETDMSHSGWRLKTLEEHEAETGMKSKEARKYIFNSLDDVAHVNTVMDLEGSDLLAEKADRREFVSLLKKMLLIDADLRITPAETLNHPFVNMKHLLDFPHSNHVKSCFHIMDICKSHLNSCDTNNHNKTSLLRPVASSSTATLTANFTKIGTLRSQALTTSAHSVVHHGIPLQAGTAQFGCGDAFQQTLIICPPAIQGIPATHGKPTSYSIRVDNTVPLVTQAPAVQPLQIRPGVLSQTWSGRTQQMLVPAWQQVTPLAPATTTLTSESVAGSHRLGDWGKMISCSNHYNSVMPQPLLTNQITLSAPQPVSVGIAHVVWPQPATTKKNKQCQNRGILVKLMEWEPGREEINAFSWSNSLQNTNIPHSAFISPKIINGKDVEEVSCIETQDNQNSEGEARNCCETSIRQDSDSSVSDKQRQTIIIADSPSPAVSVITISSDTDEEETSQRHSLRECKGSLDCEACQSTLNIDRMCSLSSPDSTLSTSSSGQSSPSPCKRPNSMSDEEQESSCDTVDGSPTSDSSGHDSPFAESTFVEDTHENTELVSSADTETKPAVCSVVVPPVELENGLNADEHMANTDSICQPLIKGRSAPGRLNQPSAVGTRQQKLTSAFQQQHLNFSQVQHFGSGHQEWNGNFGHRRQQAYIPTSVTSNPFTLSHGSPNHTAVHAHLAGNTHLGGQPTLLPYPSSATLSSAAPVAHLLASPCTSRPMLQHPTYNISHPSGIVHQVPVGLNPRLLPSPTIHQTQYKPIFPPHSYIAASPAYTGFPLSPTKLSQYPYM
In the case of O=c1cc(N2CCNCC2)oc2c(-c3ccccc3)cccc12, the residual activity is reported as 99%. CC(C)[C@H](CO)Nc1nc(Nc2cc(N)cc(Cl)c2)c2ncn(C(C)C)c2n1 showed a residual activity of 73%. For O=C1NC(=O)c2c1c1c3ccccc3[nH]c1n1cncc21, the residual activity was 42%. With CN(C)S(=O)(=O)c1ccc2c(c1)/C(=C/c1cc3c([nH]1)CCCC3)C(=O)N2 the residual activity was 86%. For CC(C)(C)c1nc2c3ccc(F)cc3c3c(=O)[nH]ccc3c2[nH]1, the residual activity was 45%. Nc1ncnc2c1c(-c1ccc(Oc3ccccc3)cc1)cn2C1CCCC1 showed a residual activity of 97%. O=c1cc(N2CCOCC2)oc2c1ccc1ccccc12 showed a residual activity of 21%. With Oc1cccc(-c2nc(N3CCOCC3)c3oc4ncccc4c3n2)c1 the residual activity was 59%. CC(C)c1nn(-c2c(Cl)cccc2Cl)c2nc(Cc3ccc(OCCO)cc3)[nH]c(=O)c12 gave a residual activity of 103%. O=C1C(Cl)=C(N2C(=O)CCC2=O)C(=O)c2ccccc21 gave a residual activity of 86%. N#C/C(=C1/Nc2ccccc2S1)c1ccnc(NCCc2cccnc2)n1 was tested, and the residual activity was 21%. Molecule O=C(CCCc1ccc(-c2ccccc2F)cc1)Nc1ccc(O)cc1 has a residual activity of 98%. For CC(C)(C)n1nc(Cc2cccc3ccccc23)c2c(N)ncnc21, the residual activity was 97%. c1ccc(-c2cnc(Nc3ccc(OCCN4CCCC4)cc3)s2)cc1 was tested, and the residual activity was 31%. O=C(O)/C=C/c1cc(Br)c(Br)c(Br)c1Br gave a residual activity of 54%. Nc1ncnc2c1cnn2-c1ccccc1 showed a residual activity of 94%. COc1ccc2c(c1)c(C1=C(c3c[nH]c4ccccc34)C(=O)NC1=O)cn2CCCN(C)C showed a residual activity of 22%. CCN(CC)CCNC(=O)c1c(C)[nH]c(/C=C2\C(=O)Nc3ccc(Cl)cc32)c1C was tested, and the residual activity was -5%. In the case of CC(C)N(CCC(=O)c1ccc2ccccc2c1)Cc1ccccc1, the residual activity is reported as 100%. Molecule O=C(c1cc2cc(O)ccc2[nH]1)c1cc2cc(O)ccc2[nH]1 has a residual activity of 25%. For COc1cc2nccc(Oc3ccc(NC(=S)NC(=O)c4ccccc4C)cc3)c2cc1OC, the residual activity was 101%. In the case of NC(=O)Nc1sc(-c2ccc(F)cc2)cc1C(N)=O, the residual activity is reported as 90%. COc1ccc(Cl)cc1NC(=O)Nc1cc(C)nc2ccccc12 showed a residual activity of 98%. In the case of O=C(NC(NC(=S)Nc1ccc(F)c([N+](=O)[O-])c1)C(Cl)(Cl)Cl)C(c1ccccc1)c1ccccc1 (centres undefined), the residual activity is reported as 103%. Work on CCCCc1c(-c2ccc(OC)cc2)[nH]c2nccnc12 yielded a residual activity of 110%. Work on CCN1/C(=C/C(C)=O)Sc2ccc(OC)cc21 yielded a residual activity of 75%. CCCC(=O)Oc1ccc2[nH]c(C(=O)c3cc4ccccc4[nH]3)cc2c1 gave a residual activity of 98%. O=C1Nc2ccc(Cl)cc2/C1=C/c1cc(Cl)c(O)c(Cl)c1 gave a residual activity of 46%. For N#Cc1c(NC(=O)c2cccc3ccccc23)sc2c1CCCC2, the residual activity was 99%.
